Assay results published in PubChem BioAssay (NCI).
Values joined by “and” are separate entries in the source; they are usually repeats but may differ in a detail not shown here. Equal values may be shown once. This is part of a sample that, as a whole, favours compounds with a hit. Of some 79,000 tested, about 15% had one in any assay. Cut-off read from the data, not from the text of the source: active = growth inhibition above about 70%; inactive = the rest.

Legend:
[1] = NCI Yeast Anticancer Drug Screen. Data for the rad50 strain (AID 155);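 note: 0% = growth of vehicle-only cultures of the same strain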; conditions: S. cerevisiae rad50 strain growth inhibition; at 50.0 µM; stronger effect = higher value
Outline: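 Cells are treated with compound, grown, and their growth is then scored against vehicle-only cultures of the same repair-deficient yeast strain.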

[2] = NCI Yeast Anticancer Drug Screen. Data for the mec2-1 strain (AID 157); conditions: S. cerevisiae mec2-1 strain, at 50.0 µM, stronger effect = higher value
Outline: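 Growth inhibition is read against vehicle-treated controls after compound exposure of the mec2-1 yeast strain, which is defective in DNA damage repair or cell cycle control.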

[3] = NCI Yeast Anticancer Drug Screen. Data for the sgs1 mgt1 strain (AID 161);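 note: 0% = growth of cultures given vehicle only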; conditions: S. cerevisiae sgs1 mgt1 strain, at 50.0 µM, stronger effect = higher value
Outline: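 Yeast cells carrying a defined DNA-repair defect were exposed to test compounds. Growth inhibition was measured relative to vehicle-treated controls.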

[4] = NCI Yeast Anticancer Drug Screen. Data for the cln2 rad14 strain (AID 165);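 note: 0% = growth equal to vehicle treated cultures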; conditions: S. cerevisiae cln2 rad14 strain, at 50.0 µM, stronger effect = higher value
Outline: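 Growth inhibition, relative to vehicle-treated controls, is the read-out. The test organism is a yeast strain with defined genetic alterations, cln2 rad14.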

[5] = NCI Yeast Anticancer Drug Screen. Data for the bub3 strain (AID 167); conditions: S. cerevisiae bub3 mutant strain, at 50.0 µM, stronger effect = higher value
Outline: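 Part of a panel of yeast mutants defective in DNA damage repair or cell cycle regulation. Each strain is grown with compound, and inhibition is calculated relative to solvent-treated cultures.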

[6] = NCI Yeast Anticancer Drug Screen. Data for the mlh1 rad18 strain (AID 175); conditions: S. cerevisiae mlh1 rad18 strain growth inhibition; at 50.0 µM; stronger effect = higher value
Outline: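 Cells of a genetically altered yeast strain, deficient in DNA damage repair, were treated with compound. Their growth was then compared with that of vehicle-treated cultures to give inhibition.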

Measured: growth inhibition

O.O=[Se](=O)(O)O.[NH-]C1CCCCC1[NH-].[Pt+2] (stereo not given)
inactive: [1] -16.1% | [2] -16.9% | [3] -16.1% | [4] -21.5% | [5] -36.1% | [6] -55.5%

O=C(O)C(C(=O)O)P(=S)(S)c1ccccc1 (stereo not given)
inactive: [1] -2.1% | [2] 8.6% | [3] -2.75% | [4] 1.15% | [5] 35.3% | [6] 14.5%

N#CC1CCCCC1
inactive: [1] 0.4% | [2] -5.4% | [3] -0.35% | [4] -3.9% | [5] 4.65% | [6] 1.65%

O=C(O)c1ccccc1O.[Cu]
inactive: [1] -31.2% | [2] -32.5% | [3] -36.8% | [4] -3.85% | [5] -19.1% | [6] -8.65%

O=C(CF)[O][Sb]([O]C(=O)CF)([c]1ccccc1)([c]1ccccc1)[c]1ccccc1
inactive: [1] 9.8% | [2] 19.9% | [3] 23.8% | [4] -18.6% | [5] 16.2% | [6] 33.8%

CCOP(=O)(OCC)C(C)(CC)/N=C(\N)NC#N (stereo not given)
inactive: [1] -4.8% | [2] -36.9% | [3] -8.85% | [4] 12% | [5] 15% | [6] -18.1%

CCN(CC)CCc1ccccn1
inactive: [1] -13.4% | [2] -15.5% | [3] -7% | [4] -8.8% | [5] -14.4% | [6] 5.5%

CN(C)CCNC(=O)c1c([N+](=O)[O-])ccc(N(CCCl)CCCl)c1[N+](=O)[O-]
inactive: [1] 12.7% | [2] -11.4% | [3] -9.9% | [4] -27.7% | [5] 13.2% | [6] -2.65%

O=C(Cc1ccccc1)OCc1ccco1
inactive: [1] 6.9% | [2] -23.9% | [3] -30% | [4] -41.5% | [5] 13.4% | [6] -4.7%

COc1ccc(CC2c3cc(OC)c(OC)cc3CCN2C)cc1OC (stereo not given)
inactive: [1] -3.6% and -11.2% | [2] -5.2% and -18.4% | [3] -8.1% and -8.4% | [4] -5% and 13.1% | [5] 12.7% and -3.45% | [6] 8.4% and 1.7%

C/C=C/C=C\C=C/C(O)CC(OP(=O)(O)O)C(C)(O)/C=C/C1CC=CC(=O)O1 (stereo not given)
inactive: [1] -9.75% | [2] -52% | [3] -20.4% | [4] 8.65% | [5] -3.35% | [6] -44.2%

NC(=O)C(F)(F)Cl
inactive: [1] 12.8% | [2] 7.1% | [3] -20.4% | [4] 12.3% | [5] -28.8% | [6] -19.2%

CNc1cc(Cl)c(C#N)c(Cl)c1
inactive: [1] -2.6% | [2] -2.7% | [3] -0.7% | [4] -39.2% | [5] -24.6% | [6] 9.25%

CCOP(=O)(OCC)/C(C#N)=C/c1ncc[nH]1
inactive: [1] -36.6% | [2] -23.9% | [3] -48% | [4] 19.7% | [5] 26.2% | [6] -55.4%

CC(C)OP(=S)(OC(C)C)SSSP(=S)(OC(C)C)OC(C)C
inactive: [1] 14.2% | [2] 3.75% | [3] 1.95% | [4] -3.1% | [5] 12.7% | [6] 6.25%

COC(=O)C(C)NP(=O)(N1CC1)N1CC1 (stereo not given)
inactive: [1] 1.5% | [2] -2.25% | [3] -5.05% | [4] -10.2% | [5] -7.85% | [6] -14.3%

CCOP(=O)(CCBr)Oc1ccc([N+](=O)[O-])cc1 (stereo not given)
inactive: [1] -17.9% | [2] 11.8% | [3] -16.4% | [4] -2.6% | [5] 7.3% | [6] -20%

O=C(Cl)c1cc([N+](=O)[O-])cc([N+](=O)[O-])c1
inactive: [1] 48.1% | [2] 26.1% | [3] 45.9% | [4] -10.2% | [5] -1.6% | [6] 46.6%

NCCCNCCCN
inactive: [1] 5.2% | [2] -3.1% | [3] -3.95% | [4] -4.3% | [5] 7.85% | [6] -11.7%

O=[P+](O)c1ccccc1
inactive: [1] -5% and -7.35% | [2] -24.9% and -26.3% | [3] -18.4% and 4.85% | [4] 5.9% and 0.6% | [5] -4.65% and -2% | [6] -5.5% and 1.3%
